High-throughput results from PubChem BioAssay.
The full list was thinned out, with hits kept by preference.
CHX counter: counter-screen for Shiga toxin inhibitors: cycloheximide protein synthesis inhibition; cell reporter, cycloheximide protein synthesis inhibition counterscreen; max response, %; 300,000 compounds, 12% hits; in the data active = max response mostly above about 13%, no sharp cut-off; inactive = mostly below about 14%; also: read at 38.3 µM for the half of the compounds with a filed dose; 0% is about no effect
NS1 inh: inhibitors of influenza NS1 protein function | Potency, µM (series often up to 46.1 µM), for the others: at the highest dose activity, positive = more growth | 270,000 compounds, 0.4% hits | AID 2326; also: potency is read from the fitted curve at half-maximal effect; actives are rising curves; nearly all actives have a fitted effect of over 50% in size
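Compounds were scored for reversing the slow growth caused by influenza A NS1 in S. cerevisiae, measured by optical density at 600 nm. Assay medium contained 2% galactose at pH 6.0; NS1-free yeast of the same strain were the positive control.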
TbPYK inhibitor: blocks Trypanosoma brucei pyruvate kinase; 410,000 compounds, 0.12% hits; TbPYK enzyme, Kinase-Glo Plus ATP luminescence, 45 min; Q57TT1; Potency, µM (titrated, usually from 76.8 µM), for inactives: top-dose activity, negative = inhibition, usual class: inhibitors; active = well fitted curve in the direction sought with a large enough effect; inconclusive = small, poorly fitted or top-dose-only effect, or another doubt; inactive = no such curve, though single readings can be large; an effect the other way counts as inactive or inconclusive; also: potency is read from the fitted curve at half-maximal effect; % is scaled to controls: 0 for no effect and ±100 for the full control effect; nearly all actives have a fitted effect of over 50% in size
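In this concentration-response screen, enzyme-free wells defined baseline while DMSO plates tracked drift. Each reaction combined TbPYK, substrate, compound and 130 uM ADP for 45 min at room temperature. Kinase-Glo Plus luminescence gave the signal.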
SARS PLP yeast: SARS-CoV PLP inhibition in yeast | S. cerevisiae expressing SARS-CoV PLpro, growth rescue | Potency, µM (top dose mostly 32.9 µM), without a hit: at the top dose activity, positive = growth rescue, most hits filed as activators | 330,000 compounds, 0.19% hits | AID 485353; also: potency is read from the fitted curve at half-maximal effect; 0% is about no effect; nearly all actives have a fitted effect of over 55% in size
LmPK inhibitor: blocks Leishmania mexicana pyruvate kinase activity. Q27686. purified LmPK, Kinase-Glo ATP luminescence, 1 h. Potency, µM (titrated, usually from 57.5 µM), for the others: at the top dose activity change, negative = inhibition, most hits filed as inhibitors. 290,000 compounds, 0.37% hits; active = well fitted curve in the direction sought with a large enough effect; inconclusive = small, poorly fitted or top-dose-only effect, or another doubt; inactive = no such curve, though single readings can be large; an effect the other way counts as inactive or inconclusive; also: potency is read from the fitted curve at half-maximal effect; % is scaled to controls: 0 for no effect and ±100 for the full control effect
Target sequence (Q27686 whole entry, looked up): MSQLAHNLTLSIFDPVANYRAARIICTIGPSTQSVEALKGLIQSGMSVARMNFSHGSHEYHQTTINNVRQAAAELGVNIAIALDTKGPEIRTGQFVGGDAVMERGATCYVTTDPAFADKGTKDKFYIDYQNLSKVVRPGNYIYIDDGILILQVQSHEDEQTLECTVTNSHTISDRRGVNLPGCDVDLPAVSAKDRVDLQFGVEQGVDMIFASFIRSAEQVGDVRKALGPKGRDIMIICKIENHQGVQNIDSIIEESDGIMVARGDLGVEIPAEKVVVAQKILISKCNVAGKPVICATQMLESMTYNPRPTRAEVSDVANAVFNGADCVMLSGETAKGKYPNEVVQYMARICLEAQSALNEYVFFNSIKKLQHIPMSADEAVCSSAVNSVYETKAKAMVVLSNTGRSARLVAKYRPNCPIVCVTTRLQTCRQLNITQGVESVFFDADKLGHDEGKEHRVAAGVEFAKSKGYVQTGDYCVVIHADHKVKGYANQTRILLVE
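0.1 nM LmPK, 0.5 mM PEP, 0.1 mM ADP; 50 mM imidazole pH 7.2, 7 mM MgCl2, 50 mM KCl; 1 h RT. Kinase-Glo luminescence readout, normalized to no-enzyme (full inhibition) and uninhibited wells.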
Shiga toxin inh: Shiga toxin inhibition; AID 2315; 290,000 compounds, 9.2% hits; inhibition, % at 38.7 µM; Vero cells, Shiga toxin protein synthesis inhibition reporter; in the data active = inhibition mostly above about 28%, no sharp cut-off; inactive = mostly below about 43%; also: 0% is about no effect
* = called active by the depositor; ? = inconclusive; / = not tested or not shown; [ ] = another dose, or the depositor's remark. Unless noted, calls follow the shape of the full dose curve.

SMILES | CHX counter | NS1 inh | TbPYK inhibitor | SARS PLP yeast | LmPK inhibitor | Shiga toxin inh
CC1=NCCc2c1[nH]c1ccccc21 | -1 | 2% | -2% | 6% | 3% | -17
Cc1cc(C)c(C(=O)/C=C/C=C/c2ccccc2)c(=O)[nH]1 | 25* | -10% | -7% | -2% | 0% | 52*
CCCC1CC(C)(C(=O)CSc2n[nH]c(-c3ccccc3)n2)OC1=O (centres undefined) | 13 | 0% | -20% | 4% | 0% | 20
FC(F)C(F)(F)c1cc(-c2ccccc2)n[nH]1 | 20* | -4% | -3% | 1% | 6% | 29
Fc1ccc(NC(=S)N2N=CCC2c2ccccc2)cc1 (centres undefined) | 80* | -7% | / | 1% | 2% | 61*
Cc1ccc(SCc2cc(=O)n3ccsc3n2)c(C)c1 | 21* | -6% | / | -24% | -10% | 47
O=C(CCn1nc(-c2ccc(Cl)cc2)ccc1=O)N1CCC2(CC1)OCCO2 | 4 | / | -15% | -3% | 2% | 9
COc1cc(N=Nc2ccc3ccccc3c2)ccc1O | 47* | -156% | -1% | -17% | 2% | /
CCC(=O)Nc1cccc(NC(=O)c2ccc(Br)cc2)c1 | 14* | -1% | -2% | -3% | 5% | 0
COCCNC(=O)c1ccccc1-c1nc(-c2ccccc2OC)no1 | 15* | 1% | -1% | -2% | 1% | 35
COc1ccccc1N1CCN(c2ccc(-c3ccccc3)nn2)CC1 | 42* | -31% | ? | -1% | ? | 139*
O=C(Nc1ccon1)c1ccc2c(c1)OCO2 | 43* | 6% | -8% | -1% | -8% | 31*
Cc1ccc(Cl)cc1NC(=O)C(=O)NCCc1sc(-c2ccc(F)cc2)nc1C | / | / | 5% | / | / | /
CCOc1ccc2nc(SCC(=O)N(C)C)[nH]c2c1 | 71* | 10% | 1% | 14% | 13% | 74*
CCNC(=O)C/C(C)=N/NC(=O)C12CC3CC(CC(C3)C1)C2 | 20* | 5% | -5% | 2% | 1% | 41
COc1ccc(C(=O)N2CCCC(CNC(=O)c3ccc(F)cc3)C2)cc1OC (centres undefined) | 25* | 11% | 6% | 2% | 1% | 3
Cc1ccc(NC(=O)CNCc2cccs2)cc1Br | 26* | -3% | 12% | 0% | 0% | 52*
COc1ccc2nc3c(nc2c1)CCCC3 | 33* | -2% | -5% | 0% | -5% | 31
Cc1ccc2nc(-c3ccc(NC(=O)c4ccco4)cc3)[nH]c2c1 | 39* | -12% | -6% | -5% | -3% | 75*
O=C(Cc1ccc(F)cc1)N/N=C/c1ccc(-c2ccc(Cl)c(C(=O)O)c2)o1 | -2 | / | -2% | 1% | 2% | 2
COc1ccc(-c2cc(C(=O)N3CCN(c4ccccc4)CC3)no2)cc1 | 37* | -30% | 1% | -3% | -1% | 93*
Cc1ccc2nc(NC(=S)NC(=O)c3cccs3)sc2c1 | 47* | -7% | 0% | ? | 4% | 102*
COc1cc(NS(=O)(=O)c2cc3c(cc2C)N(C)CCO3)cc(OC)c1OC | / | / | -4% | / | / | /
NC(=O)c1ccc(NC(=O)COC(=O)/C=C/c2ccc3c(c2)OCO3)cc1 | 26* | 1% | -1% | 0% | -4% | 66*
O=C(OC1CCCCC1)c1ccc(NC(=O)c2ccco2)cc1 | 36* | -106% | 1% | -29% | 2% | 61*
SMILES | CHX counter | NS1 inh | TbPYK inhibitor | SARS PLP yeast | LmPK inhibitor | Shiga toxin inh
CCOC(=O)C1CCCN(c2ncnc3c2cnn3-c2cccc(C)c2)C1 (centres undefined) | 41* | -78% | -1% | -8% | 0% | 118*
N#Cc1c(N)nc2c(c1-c1ccccc1)CCCC2 | -3 | -18% | -1% | 0% | -1% | 7
N#C/C(=C/c1ccc(C(=O)O)cc1)C(=O)NCc1ccccc1 | -1 | 4% | -10% | -2% | 3% | -8
CCOC(=O)c1c(C)[nH]c(C)c1S(=O)(=O)NCC(=O)N1CCN(c2ccccc2OC)CC1 | / | / | -4% | / | / | /
COc1ccccc1C=NN=C(N)C(N)=NN=Cc1ccccc1OC | / | / | 2% | / | / | /
Cc1ccsc1C(=O)NN=C1CCCCCC1 | 51* | -11% | 2% | -4% | 2% | 96*
COc1ccccc1CCC(=O)N(C)CC(=O)Nc1ccc(F)cc1 | -2 | -8% | -1% | 0% | -12% | -39
COc1ccc(Cn2c(CNS(=O)(=O)c3ccc(C)c(C)c3)nc3cccnc32)cc1 | / | / | 4% | / | / | /
O=C1CC(c2ccccc2)CN1C(=O)c1ccccc1 (centres undefined) | 16* | 14% | 9% | 10% | 10% | 38
FC(F)(F)c1cccc(-c2noc(CN3CCOCC3)n2)c1 | 15 | -3% | -2% | 11% | 1% | 8
Nc1nc(N)nc(CCCc2nc(N)nc(N)n2)n1 | / | 6% | / | / | / | /
CC(=O)c1ccc(NC(=O)COc2ccccc2-c2nc(C(C)C)no2)cc1 | / | / | -6% | / | / | /
COc1ccc(OCCOCCN2CCN(C)CC2)cc1 | -3 | 18% | 1% | -1% | -1% | -1
COc1ccc(C(=O)Nc2nnc(CC(=O)N/N=C/c3ccc(O)cc3O)s2)cc1 | 17* | 5% | / | 1% | -2% | 43*
O=C(Nc1ccc2c(c1)CCCN2C(=O)c1cccs1)c1c(F)cccc1Cl | -3 | -16% | -7% | 1% | 3% | -2
Cc1ccc(OCC(=O)Nc2ccccc2C(N)=O)cc1 | 35* | 2% | 0% | -3% | 1% | /
COc1ccc(-n2c(-c3cccc(C)c3[N+](=O)[O-])n[nH]c2=S)cc1 | -3 | 7% | ? | 8% | ? | -16
CCCc1ccc(OCc2ccc(C(=O)OC)o2)c(OC)c1 | 76* | -32% | 6% | -22% | -3% | 146*
Cc1cccc(C)c1NC(=O)c1cc(S(N)(=O)=O)c(Cl)cc1O | / | / | -4% | / | / | /
COc1ccc(C(=O)Nc2cccnc2)cc1 | 26 | -15% | -6% | 4% | -22% | 64
Cc1c(C)n(CCc2ccccc2)c2ncnc(NCCCN(C)C)c12 | 18 | 8% | 6% | 2% | -3% | 28*
Cc1ccccc1C(=O)N/N=C/c1ccccn1 | 52* | 7% | 5% | -7% | -9% | 68*
COc1ccc(/C=N/Nc2cc(C)nc3ccccc23)cc1 | 11 | -27% | -1% | 1% | 0% | 1
COc1ccc(-n2ccn3c(CC(C)(C)CC(=O)O)nnc3c2=O)cc1 | / | / | -1% | / | / | /
Nc1n[nH]c(C2CC2)c1N=Nc1ccc(Cl)cc1 | 8 | -1% | 12% | -2% | 0% | 35
CC(NC(=O)c1ccccc1)C(=O)N/N=C/c1ccc(O)cc1 (centres undefined) | 2 | / | -2% | 1% | 3%[11.5 µM] | 9
Cc1cccc(NC(=O)CN(C)S(=O)(=O)c2ccc3c(c2)c(=O)n(C)c(=O)n3C)c1 | / | / | -1% | / | / | /
CS(=O)(=O)c1ccccc1C(=O)Nc1ccc(-c2nc3ccccc3[nH]2)cc1 | 19* | -14% | 0% | 5% | 1% | 42*
COC(=O)c1ccc(NC(=O)CSc2nc3cccnc3n2C)cc1 | -3 | 5% | 1% | -10% | -1% | -12
